System: Vero E6 infected with SARS-CoV-2
Assay: inhibition of SARS-CoV-2 cytopathic effect; higher = more antiviral protection, active = above 15
Conditions: 48 h

Measured: inhibition of SARS-CoV-2 cytopathic effect

Clc1cccc(C(c2ccc3[nH]cnc3c2)n2ccnc2)c1 (stereo not given) [liarozole]
inactive: 1 nM 0.27% | 8.33 nM 3.78% | 100 nM 1.18% | 833.33 nM 1.7% | 10000 nM 1.64%

O=C(COc1cccc2c(=O)[nH]ccc12)c1ccccc1
inactive: 1 nM -1.31% | 8.33 nM 1.84% | 100 nM -0.2% | 833.33 nM -0.52% | 10000 nM 0.99%

COc1ccc(S(=O)(=O)Nc2cccnc2Nc2ccc(O)cc2)cc1
inactive: 1 nM 1.18% | 8.33 nM 4.25% | 100 nM 1.28% | 833.33 nM 0.22% | 10000 nM 1.62%

CCOc1c(N2CCOCC2)cnn(C)c1=O [emorfazone]
inactive: 1 nM -7.19% | 8.33 nM -6.29% | 100 nM -2.95% | 833.33 nM -0.94% | 10000 nM 0.67%

O/N=C/c1cc[n+](COC[n+]2ccc(/C=N/O)cc2)cc1 [obidoxime]
inactive: 1 nM 1.54% | 8.33 nM -0.64% | 100 nM -1.56% | 833.33 nM -1.59% | 10000 nM -2.39%

c1ccc(-c2oc3ncnc(NC[C@@H]4CCCO4)c3c2-c2ccccc2)cc1
inactive: 1 nM 0.95% | 8.33 nM 0.57% | 100 nM 0% | 833.33 nM 0.71% | 10000 nM 1.78%

O=C1C(=O)N(Cc2ccc(Cl)c(Cl)c2)c2ccccc21 [apoptosis-activator-II]
inactive: 1 nM 1.74% | 8.33 nM -0.59% | 100 nM -1.07% | 833.33 nM -3.55% | 10000 nM -3.11%

— the supplement of paper PMC13380429
